# MEX-5 binding: C. elegans MEX-5 TCR-2 RNA binding activity. Q9XUB2. MEX-5/FITC-TCR2 RNA binding, fluorescence polarization; stronger effect = lower value. activity score (negative = inhibition of binding), % at 10 µM. actives 0.38% (n = 300,000);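 active means inhibition past about -25% in most replicates, and total fluorescence under double the plate's negative control median, limit read from the data; inconclusive means replicates evenly split on the limit, or fluorescence at least double controls; inactive means too little inhibition in most replicates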
# V-ATPase pH: alters yeast V-ATPase proton transport | S. cerevisiae, pHLuorin cytosolic pH fluorescence | response, % at 10 µM | actives 0.37% (n = 350,000); in the data active means response mostly above about 7.3%, no sharp cut-off; inactive means mostly below about 5.4%; further: actives read high
# HTR2A ag: activates the mouse 5-HT2A serotonin receptor. activation, % at 7.6 µM. actives 0.66% (n = 360,000). P35363. CHO-K1 mHTR2A beta-arrestin complementation, luminescence; percent of 30 µM serotonin response;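 active means activation above a run cutoff, the mean activation of all tested compounds plus 3 SD, cut at about 14% in these data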
# JMJD2C inh: blocks human GASC-1 demethylase activity. Q9H3R0. GST-JMJD2C(1-420) H3K9me3 demethylation, DELFIA europium. inhibition, % at 2.35 µM. actives 0.069% (n = 330,000). AID 2099;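 active means more than half of a compound's replicate wells show inhibition beyond 50%, single wells judged on their own value; inconclusive means some, but no more than half, of replicates pass 50% inhibition; inactive means no replicate passes 50% inhibition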;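 further: signal counts dimethyl H3K9 product captured on neutravidin plate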
# Target sequence (Q9H3R0 1-420 limits assumed): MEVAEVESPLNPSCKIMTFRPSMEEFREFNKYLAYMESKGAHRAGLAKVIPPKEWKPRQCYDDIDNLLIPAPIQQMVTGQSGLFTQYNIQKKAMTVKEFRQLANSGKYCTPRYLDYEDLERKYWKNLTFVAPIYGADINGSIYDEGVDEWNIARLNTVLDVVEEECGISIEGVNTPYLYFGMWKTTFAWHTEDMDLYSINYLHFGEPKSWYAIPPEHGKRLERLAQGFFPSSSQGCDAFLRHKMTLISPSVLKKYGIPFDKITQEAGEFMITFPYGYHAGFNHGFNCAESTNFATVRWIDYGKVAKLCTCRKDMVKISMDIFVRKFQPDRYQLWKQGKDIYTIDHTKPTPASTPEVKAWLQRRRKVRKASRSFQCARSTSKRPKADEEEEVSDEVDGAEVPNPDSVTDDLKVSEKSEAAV
# VLA-4 inh: inhibition in a human VLA-4 binding assay | P13612 | VLA-4 expressing cells, ligand binding flow cytometry | inhibition, % (about 7 µM as worked out from the volumes in the protocol) | actives 0.2% (n = 330,000); in the data active means inhibition above about 50%
# Granule exo inh: blocks lytic granule exocytosis; AID 651702; actives 0.66% (n = 360,000); TALL-104 LAMP-1 surface exposure, flow cytometry; cells stimulated with thapsigargin and PMA; inhibition, % at 10 µM;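 active means inhibition above about 55%, limit read from the data; inconclusive means no clear call, values can overlap the other calls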
# A number is an active result; . = inactive; ? = inconclusive; / = no result given. Hits are enriched below; roughly 2.2% of the tested compounds scored in any of these assays.
SMILES,MEX-5 binding,V-ATPase pH,HTR2A ag,JMJD2C inh,VLA-4 inh,Granule exo inh
COc1ccc2nc(SCC(=O)Nc3nonc3C)[nH]c2c1,-32.0,.,.,.,.,.
O=C(c1coc(=O)c(Br)c1)N1CCCc2ccccc21,-27.3,.,.,.,.,.
COc1ccc(-c2nc(CN3CCC(C(=O)NC4CCCc5ccccc54)CC3)c(C)o2)cc1OC (centres undefined),/,13.4,.,/,/,.
CC(C)(CCC(=S)N1CCOCC1)c1ccccc1,/,.,.,/,/,.
COc1cccc(/C=N/NC(=O)c2ccc(=O)[nH]n2)c1O,-35.0,.,.,.,.,.
Cc1ccc(Cl)c2c(N=Nc3ccccc3)c(O)[nH]c12,-43,.,.,.,.,.
O=C(N/N=C/c1cc(Br)c(O)c(Br)c1O)c1cccnc1,.,.,.,.,.,65.0
CN=c1scc(-c2cccs2)n1/N=C/c1ccc(O)c(O)c1O,.,.,.,.,.,.
O=c1[nH]cc(N=Cc2cc(Cl)cc(Cl)c2O)c(=O)[nH]1,.,.,.,66,.,.
Cc1nnc(SC/C=C/c2ccccc2)n(N)c1=O,/,.,.,/,.,.
O=C(c1[nH]c(C(F)(F)F)nc1-c1ccccc1)N1CCN(c2ccncc2)CC1,/,/,.,/,/,.
COc1cccc2nc3c(C(=O)NCCN(C)C)cccc3cc12,/,.,.,/,/,.
COc1cc(CNc2ccc(O)cc2)cc(Br)c1OCc1ccccc1,.,.,.,.,.,.
COC(=O)C(Cc1c[nH]c2ccccc12)NC(=O)C(C)C (centres undefined),.,.,.,.,.,.
COc1ccc(C2=CC3=C(Br)C(=O)C(C)(OC(=O)c4ccc(Cl)nc4)C(=O)C3=CO2)cc1 (centres undefined),-30,/,/,.,.,/
Cc1ccc2nc(-c3ccc(O)c(O)c3)cn2c1,-48.3,.,.,.,.,.
CCN1/C(=C/c2ccc3cc(C)ccc3[n+]2CC)Sc2cc(C)ccc21,/,.,.,/,/,85
COc1cc2c3nnc(-c4ccccc4)c-3cn(Cc3ccccc3F)c2cc1OC,-59,/,/,.,.,/
c1ccc(C2OCCN2c2ccccc2)cc1 (centres undefined),/,.,.,/,/,.
COc1ccc(NC(=O)c2ccc(NC(=O)c3cccs3)cc2)cc1,.,.,.,.,.,.
O=C(O)c1ccc(CSc2nnc(-c3ccccc3Br)o2)cc1,.,.,16.3,.,.,.
COC(=O)CSC1=NS(=O)(=O)c2ccccc21,.,11,.,.,.,.
COc1ccc(NS(=O)(=O)c2cn(C)cn2)cc1,.,.,.,.,.,.
Cc1ccc(S(=O)(=O)N2CCOC2CNC(=O)C(=O)NCCc2ccc(S(N)(=O)=O)cc2)cc1 (centres undefined),/,.,.,61,.,.
COC(=O)/C=C1/SC(=NC(=O)c2ccc(Cl)cc2)NC1=O,.,.,.,.,.,.
SMILES,MEX-5 binding,V-ATPase pH,HTR2A ag,JMJD2C inh,VLA-4 inh,Granule exo inh
O=C(/C=C/c1ccccc1)NCC(=O)N/N=C/c1ccco1,.,.,.,.,.,76
C#CCOCCOCCOCCNc1nc(N2CCN(C(=O)[C@H]([C@@H](C)CC)n3cc([C@@H](N)CO)nn3)CC2)nc(N2CCN(C(=O)[C@H]([C@@H](C)CC)n3cc([C@@H](N)CC(C)C)nn3)CC2)n1,-38,.,.,.,.,.
CCc1c(C(=O)NNC(=S)Nc2ccc(S(=O)(=O)Nc3ncccn3)cc2)csc1C,-48,.,.,.,.,.
C/C(=N\Nc1ccc(S(N)(=O)=O)cc1[N+](=O)[O-])c1cccnc1,.,.,.,.,.,.
COc1ccc(-c2nn(-c3ccccc3)cc2CNC[C@H]2O[C@@H](n3cnc4c(=O)[nH]c(N)nc43)[C@H](O)[C@@H]2O)cc1,/,/,.,/,/,.
O=C(O)Cc1ccc(S(=O)(=O)N2CCCC2)s1,/,.,.,.,.,.
COc1cccc(C(C[N+](=O)[O-])c2c(C)[nH]n(-c3ccccc3)c2=O)c1 (centres undefined),.,.,.,68.9,.,.
Cc1ccccc1C(=O)Nc1ccnn1C1CCN(Cc2ccc(CO)o2)CC1,.,.,.,.,.,.
Cn1c(N=Nc2ccc(N3CCOCC3)cc2)[n+](C)c2ccccc21,-31,.,.,.,/,.
Cc1ccc2cc(/C=C3\N=C(c4ccccc4)OC3=O)c(N3CCOCC3)nc2c1,-34,/,/,.,.,/
COc1ccc(NC(=O)/C(C#N)=C\c2ccc(N3CCOCC3)o2)cc1,?,.,.,.,.,.
Oc1ccc(/C=N/N2CCOCC2)c(O)c1O,-47,.,.,.,.,.
Cc1ccc(C(=O)c2no[n+]([O-])c2C(=O)c2ccc(C)cc2)cc1,.,.,.,.,.,68
CN1CCN(C(=O)c2ccc(-c3cnn(C)c3)c3ccoc23)CC1,/,/,.,/,/,.
CCc1ccc(C(C(=O)NC2CCCC2)N(C(=O)c2csnn2)C2CC2)cc1 (centres undefined),.,.,.,.,.,.
C/C=C/C1=CC(=O)C[C@H](c2ccc3c(c2)OCO3)C1,/,.,.,.,.,.
Cc1ccccc1CC(=O)N1CCN(S(=O)(=O)c2ccc(Cl)s2)CC1,/,.,.,.,.,.
O=C(Nc1ccc(Cl)c(S(=O)(=O)N2CCOCC2)c1)c1ccc(OCC2CCCO2)cc1 (centres undefined),.,.,.,.,.,94.1
Cn1c(=O)c2[nH]c(N/N=C(/C#N)C(N)=O)nc2n(C)c1=O,-27,/,/,.,.,/
CN(N=Nc1ccc([N+](=O)[O-])cc1)c1ccccc1,-58,.,.,.,.,.
Cc1cccc(C2Nc3ccccc3C(=O)N2NC(=O)c2ccc([N+](=O)[O-])cc2)n1 (centres undefined),-54,.,.,.,.,.
COc1ccc(-n2nc(C(=O)NCC(=O)N3CCCC(C)C3)c3ccccc3c2=O)cc1 (centres undefined),.,.,.,.,.,.
NC(=O)CC(NC(=O)c1ccccc1)c1ccc(N2CCC(N3CCCC3)CC2)c([N+](=O)[O-])c1 (centres undefined),.,.,.,.,.,.
CCC(Oc1ccccc1)C(=O)Nc1ccccn1 (centres undefined),-35,.,.,.,.,.
O=C1C2=C(NC(=S)NC2c2ccc(Cl)cc2)NC(c2ccc(Cl)cc2)N1c1ccc(Cl)cc1 (centres undefined),.,.,.,.,.,.
O=c1cc(-c2ccccc2)nc2nc(SCc3ccccc3)[nH]n12,.,.,.,.,.,.
CC(C)(C)NC(=O)CN(C(=O)C(=O)Nc1ccc2c(c1)OCCO2)C1CCCC1,.,.,.,.,.,.

# Assay outcomes deposited in PubChem BioAssay by several laboratories.
